Test results: PubChem BioAssay AID1159580 (chemical genetic matrix, 2015)
Where “and” joins values, the source holds several entries; their conditions need not be identical. Equal entries are not always repeated. Screen size: about 5,500 compounds; about 2,000 (36%) were called active. Not shown: some 18% with an inconclusive outcome. Cut-off read from the data, not from the text of the source: active = normalized growth mostly below about 0.91 (no sharp cut-off); inconclusive = no clear call, values can overlap the other calls; inactive = mostly above about 0.92. The list shows a part of the results.

Experiment: chemical genetic growth profiling, strain panel (AID 1159580);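 note: tested at 20 µM; growth read once vehicle control cultures reached saturation at 30 °C; 1 = growth at the plate median or of vehicle wells; lower values mean less growth of the strain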
Conditions: S. cerevisiae deletion strains, growth OD

Measured: normalized growth

Nc1nc(/C(=C/CC(=O)O)C(=O)N[C@@H]2C(=O)N3C(C(=O)O)=CCS[C@H]23)cs1
inactive: locus YAL013W, strain DEP1, hits give low values 0.991 | locus YAL021C, strain ccr4, hits give low values 1.01 | locus YAL026C, strain drs2, hits give low values 1.01 | locus YAL030W, strain snc1, hits give low values 1.02 | locus YBL061C, strain skt5, hits give low values 1 | locus YBR009C, strain hhf1, hits give low values 1.02 | locus YBR021W, strain FUR4, hits give low values 0.982 | locus YBR023C, strain chs3, hits give low values 1.01 | locus YBR171W, strain sec66, hits give low values 1.04 | locus YBR229C, strain ROT2, hits give low values 0.971 | locus YBR231C, strain swc5, hits give low values 1.01 | locus YBR279W, strain paf1, hits give low values 1 | locus YCL011C, strain gbp2, hits give low values 1 | locus YCL016C, strain dcc1, hits give low values 0.99 | locus YCL029C, strain bik1, hits give low values 0.988 | locus YCL061C, strain MRC1, hits give low values 1.01 | locus YCL069W, strain vba3, hits give low values 1 | locus YCR088W, strain abp1, hits give low values 1.01 | locus YDL005C, strain med2, hits give low values 1.01 | locus YDL035C, strain GPR1, hits give low values 1.01 | locus YDL040C, strain nat1, hits give low values 0.997 | locus YDL074C, strain BRE1, hits give low values 1.02 | locus YDL101C, strain DUN1, hits give low values 0.989 | locus YDL134C, strain PPH21, hits give low values 0.988 | locus YDL185W, strain tfp1, hits give low values 0.99 | locus YDL192W, strain arf1, hits give low values 0.983 | locus YDR001C, strain nth1, hits give low values 1.02 | locus YDR069C, strain doa4, hits give low values 1.01 | locus YDR101C, strain arx1, hits give low values 0.99 | locus YDR137W, strain rgp1, hits give low values 1.01 | locus YDR150W, strain NUM1, hits give low values 0.998 | locus YDR159W, strain sac3, hits give low values 1.02 | locus YDR162C, strain NBP2, hits give low values 1 | locus YDR195W, strain ref2 1.01 | locus YDR297W, strain sur2, hits give low values 1.01 | locus YDR318W, strain mcm21, hits give low values 0.996 | locus YDR334W, strain swr1, hits give low values 0.993 | locus YDR335W, strain msn5, hits give low values 1.01 | locus YDR388W, hits give low values 0.992 | locus YDR392W, strain spt3, hits give low values 1.01 | locus YDR502C, strain sam2, hits give low values 0.992 | locus YEL003W, strain gim4, hits give low values 1.01 | locus YEL037C, strain rad23, hits give low values 1 | locus YEL061C, strain CIN8 (second series), hits give low values 1 | locus YEL061C, strain CIN8, hits give low values 0.995 | locus YER015W, strain faa2, hits give low values 1 | locus YER016W, strain bim1, hits give low values 0.998 | locus YER110C, hits give low values 0.978 | locus YER111C, strain swi4, hits give low values 1.01 | locus YER155C, strain BEM2 (second series), hits give low values 1.03 | locus YER155C, strain BEM2, hits give low values 1.04 | locus YER167W, strain BCK2, hits give low values 0.985 | locus YFR010W, strain ubp6, hits give low values 1 | locus YGL078C, strain dbp3, hits give low values 0.995 | locus YGL086W, strain mad1, hits give low values 0.991 | locus YGL167C, strain pmr1, hits give low values 1 | locus YGL173C, strain kem1, hits give low values 1.02 | locus YGL227W, strain vid30, hits give low values 1.01 | locus YGL240W, strain doc1, hits give low values 1.01 | locus YGL248W, strain PDE1, hits give low values 0.978 | locus YGL253W, strain hxk2, hits give low values 1 | locus YGR078C, strain PAC10, hits give low values 1.03 | locus YGR135W, strain pre9, hits give low values 0.991 | locus YGR229C, strain SMI1, hits give low values 0.935 | locus YGR252W, strain gcn5, hits give low values 1.04 | locus YHR013C, strain ard1, hits give low values 0.997 | locus YHR027C, strain rpn1, hits give low values 1.01 | locus YHR030C, strain SLT2, hits give low values 0.99 and 0.989 | locus YHR079C, strain IRE1 (second series), hits give low values 0.998 | locus YHR079C, strain IRE1, hits give low values 0.974 | locus YHR094C, strain hxt1, hits give low values 0.99 | locus YHR129C, strain ARP1, hits give low values 0.989 | locus YHR142W, strain chs7, hits give low values 1.02 | locus YHR200W, strain rpn10, hits give low values 0.992 | locus YIL066C, strain RNR3, hits give low values 0.993 | locus YIL073C, strain SPO22, hits give low values 1.03 | locus YIL125W, strain kgd1, hits give low values 0.994 | locus YIR030C, strain dcg1, hits give low values 0.987 | locus YJL092W, strain hpr5, hits give low values 1 | locus YJL095W, strain BCK1 (second series), hits give low values 1.01 | locus YJL095W, strain BCK1, hits give low values 0.997 and 1.01 | locus YJL115W, strain asf1, hits give low values 1.03 | locus YJL129C, strain trk1, hits give low values 1.01 | locus YJL134W, strain LCB3, hits give low values 0.993 | locus YJL154C, strain vps35, hits give low values 1.01 | locus YJL164C, strain tpk1, hits give low values 0.988 | locus YJL166W, strain qcr8, hits give low values 1.02 | locus YJL168C, strain set2, hits give low values 0.99 | locus YJL187C, strain SWE1 (second series), hits give low values 0.989 | locus YJL187C, strain SWE1, hits give low values 1.01 | locus YJR043C, strain POL32, hits give low values 0.981 | locus YJR066W, strain TOR1, hits give low values 0.949
